About 1,100 (79%) of roughly 1,400 compounds were called active.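 How the source made its calls: active means fitted half-maximal concentration of a falling signal no higher than twice the top valid dose in every test run; inconclusive means runs disagree, or flat partial inhibition, or poor fit; inactive means every run inactive: flat, wrong direction, or potency beyond limit.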 So high a share suggests a set chosen from earlier hits. Only a sample is shown. Potency and affinity values are given separately.

This test can be described thus: HIV-1 AD8 envelope cell-cell fusion blockers – cherry-pick, dose response (AID 652062). Particulars: HeLa-AD8 Env / CEM-CCR5 cell fusion, luciferase; at 35 µM (top of the series) unless noted.
Regarding `COC(=O)[C@H](Cc1ccccc1)NC(=O)Cn1cnc(C(=O)Nc2ccc(C)c(C)c2)n1`, the activity change, negative = inhibition turned out to be 23.2%.

For the molecule `CCOc1ccccc1C(=O)NCC(=O)NNC(=O)CN(C)S(=O)(=O)c1ccc(Cl)cc1`, the activity change, negative = inhibition was -52.6%.

For `Nc1c(S(=O)(=O)c2ccccc2)cnc2c(-c3ccc(F)cc3)cnn12`, the activity change, negative = inhibition is 63.4% [at 16 µM].

With `COc1ccc(OC)c(-c2cc(C(=O)Nc3c(C)nn(Cc4ccc(Cl)cc4)c3C)no2)c1`, the activity change, negative = inhibition was -43.8%.

As to `Cc1ccc2c(c1)c1c3n2CCN(CCC#N)C3CCC1` (configuration not stated), the activity change, negative = inhibition is 81.2%.

With `N#C[C@@H]1[C@H](c2ccc(-c3ccccc3F)cc2)[C@@H](CO)N1C(=O)c1ccccn1`, the activity change, negative = inhibition was -32.3%.

For `N#C[C@H]1[C@@H](c2ccccc2/C=C/c2ccccc2)[C@@H](CO)N1S(=O)(=O)c1cccc(F)c1`, the activity change, negative = inhibition came to 108%.

For `CCC(=O)N(C)C(c1ccccc1Cl)c1nnnn1-c1c(C)cccc1C` (configuration not stated), the activity change, negative = inhibition stood at 49.6%.

For `Cc1ccc(S(=O)(=O)N(C)C)cc1NC(=O)C(C)N(C)CCOc1ccc(Cl)cc1` (configuration not stated), the activity change, negative = inhibition is -21.5% [at 8 µM].

As for `COc1ccc(NC(=O)CN2CCC(C(N)=O)(N3CCCCC3)CC2)cc1`, the activity change, negative = inhibition was -10%.

As for `COCC(=O)N(C)C[C@H]1Oc2ncc(Br)cc2C(=O)N([C@H](C)CO)C[C@H]1C`, the activity change, negative = inhibition was determined as 50.8%.

As for `COCCCNC(=O)c1sc2ncnc(N3CCc4ccccc4C3)c2c1C`, the activity change, negative = inhibition stood at 60.7%.

With `O=C(c1ccccc1)N1CCN(c2ncnc3sc4c(c23)CCC4)CC1`, the activity change, negative = inhibition was -54.4%.

Consider `Cc1ccc(C2Oc3ccccc3C3=C2C(c2cccs2)n2ncnc2N3)cc1` (configuration not stated), for which the activity change, negative = inhibition is 12.9%.

On to `CC(NNC(=S)N1CCCCCC1)c1ccc2ccccc2n1` (configuration not stated), for which the activity change, negative = inhibition is -26.1%.

Turning to `CN1CC(c2ccccc2)C2(SC(=S)N(Cc3ccco3)C2=O)C12C(=O)Nc1ccccc12` (configuration not stated), the activity change, negative = inhibition was -103%.

Consider `CNC[C@H]1Oc2c(NC(=O)Nc3cccc4ccccc34)cccc2C(=O)N([C@H](C)CO)C[C@H]1C`, for which the activity change, negative = inhibition amounted to 104%.

In the case of `C[C@H]1CN([C@@H](C)CO)C(=O)c2cccc(NC(=O)c3ccncc3)c2O[C@@H]1CN(C)C(=O)Nc1cccc2ccccc12`, the activity change, negative = inhibition amounted to 63.7%.

Turning to `O=C(NCc1cccc(F)c1)[C@@H]1[C@@H](CO)[C@@H]2Cn3c(ccc(-c4cccnc4)c3=O)[C@H]1N2CC1CC1`, the activity change, negative = inhibition is 1.91%.

Turning to `NC(=S)c1ccc(OCCCc2ccccc2)cc1`, the activity change, negative = inhibition was found to be 30.2%.

On to `O=C(C[C@@H]1C=C[C@@H](NC(=O)c2ccccc2)[C@H](CO)O1)NCc1ccc(Oc2ccccc2)cc1`, for which the activity change, negative = inhibition was -28.3%.

On to `C[C@@H]1CN([C@H](C)CO)C(=O)c2cccc(NS(=O)(=O)c3ccc(Cl)cc3)c2O[C@@H]1CN(C)Cc1ccc(Cl)c(Cl)c1`, for which the activity change, negative = inhibition was -25.6%.

Turning to `C[C@H]1CN([C@@H](C)CO)C(=O)c2cccc(NS(=O)(=O)c3ccc(Cl)cc3)c2O[C@@H]1CN(C)Cc1ccc(C(F)(F)F)cc1`, the activity change, negative = inhibition turned out to be 9.5%.

Turning to `CN(C)CC(=O)Nc1ccc2c(c1)[C@H]1C[C@@H](CC(=O)NCCc3ccccc3)O[C@H](CO)[C@H]1O2`, the activity change, negative = inhibition was 14.9% [at 30 µM].

Turning to `COc1cccc(S(=O)(=O)N[C@H]2CC[C@H](CC(=O)NCc3ccncc3)O[C@@H]2CO)c1`, the activity change, negative = inhibition turned out to be 30.8%.

As for `Cc1ccc2c(c1)C(=C(C#N)C#N)CCN2`, the activity change, negative = inhibition was found to be 85.1%.

With `C[C@H]1CN([C@@H](C)CO)S(=O)(=O)c2ccc(-c3cccc(C#N)c3)cc2O[C@H]1CN(C)Cc1cccc(F)c1`, the activity change, negative = inhibition came to 4.15%.

For `C[C@H]1CN([C@@H](C)CO)S(=O)(=O)c2ccc(-c3ccc(F)cc3)cc2O[C@H]1CN(C)Cc1cccc(F)c1`, the activity change, negative = inhibition was -95%.

Consider `C[C@@H]1CN([C@H](C)CO)S(=O)(=O)c2ccc(-c3ccccc3)cc2O[C@@H]1CN(C)Cc1ccccc1`, for which the activity change, negative = inhibition is -17.9%.

On to `COc1cc(-c2cc(OC)c(O)c(OC)c2)cc(OC)c1O`, for which the activity change, negative = inhibition amounted to 27.9%.

Consider `CCc1nc(N2CCCCC2)c2oc3ccccc3c2n1`, for which the activity change, negative = inhibition was determined as 16.4%.

Turning to `CCc1nc(N2CCCCC2C)c2oc3ccccc3c2n1` (configuration not stated), the activity change, negative = inhibition was 131%.

Regarding `C=CCN1C(=S)CC(c2ccccc2)=Nc2ccccc21`, the activity change, negative = inhibition is 1.53%.

Turning to `C[C@H](CO)N1C[C@H](C)[C@@H](CN(C)Cc2ccncc2)Oc2cc(C3=CCCCC3)ccc2S1(=O)=O`, the activity change, negative = inhibition was determined as 57.2% [at 15 µM].

With `C[C@@H]1CN([C@@H](C)CO)S(=O)(=O)c2ccc(C3=CCCC3)cc2O[C@@H]1CN(C)C(=O)C1CCOCC1`, the activity change, negative = inhibition stood at 50.5%.

Consider `COc1ccc(Nc2ncc(C(=O)N3CCN(c4ccc(F)cc4)CC3)c3ccccc23)cc1`, for which the activity change, negative = inhibition came to 0.701%.

As to `COc1ccc2[nH]c3c(N4CCC(O)(c5cccc(C(F)(F)F)c5)CC4)ncnc3c2c1`, the activity change, negative = inhibition was -33.8%.

For `Cc1noc(C)c1S(=O)(=O)Nc1cccc2c1O[C@H](CN(C)Cc1ccc(C(F)(F)F)cc1)[C@H](C)CN([C@H](C)CO)C2=O`, the activity change, negative = inhibition is 36.8%.

Consider `C[C@@H]1CN([C@@H](C)CO)C(=O)c2cccc(NS(=O)(=O)c3ccc(F)cc3)c2O[C@@H]1CN(C)Cc1ccc(C(F)(F)F)cc1`, for which the activity change, negative = inhibition was -35.8%.

`C[C@@H]1CN([C@H](C)CO)C(=O)c2cccc(NS(=O)(=O)c3ccc(F)cc3)c2O[C@@H]1CN(C)Cc1ccc(C(F)(F)F)cc1`: the activity change, negative = inhibition is -28.7%.

With `COc1ccc(CCNC(=O)COC(=O)c2cccn2C)cc1`, the activity change, negative = inhibition is -11.1%.

For `O=S(=O)(NCC[C@@H]1CC[C@@H](NS(=O)(=O)c2ccccc2Cl)[C@H](CO)O1)c1ccc(Cl)cc1`, the activity change, negative = inhibition turned out to be 68.7%.

Turning to `O=S(=O)(NCC[C@H]1CC[C@H](NS(=O)(=O)c2ccccc2Cl)[C@H](CO)O1)c1ccc(Cl)cc1`, the activity change, negative = inhibition turned out to be 67.6% [at 30 µM].

Consider `Cc1ccc2c(C)nc(Nc3nc(CSc4nnnn4-c4ccccc4)cc(=O)[nH]3)nc2c1`, for which the activity change, negative = inhibition was -21.8%.

In the case of `C=CCOc1c(Br)cc(CNc2ccc(NC(=O)C(C)C)c(OC)c2)cc1OC`, the activity change, negative = inhibition worked out at 129%.

`Cc1ccc(NC(=O)c2ccc(OCC3CCCO3)cc2)cc1Cl` (configuration not stated): the activity change, negative = inhibition is -7.89%.

As for `CC(NC(=O)c1ccccc1NC(=O)CN1CCc2ccccc2C1)c1ccccc1` (configuration not stated), the activity change, negative = inhibition was -3.06%.

Regarding `O=C1c2cccnc2C(Nc2ccc(S(=O)(=O)N3CCCCC3)cc2)N1Cc1ccccc1` (configuration not stated), the activity change, negative = inhibition came to 6.27%.

With `O=C1c2cccnc2C(Nc2ccc(S(=O)(=O)N3CCCCCC3)cc2)N1Cc1ccccc1` (configuration not stated), the activity change, negative = inhibition was -20.4%.

As for `CCCc1cc(C(=O)NCc2ccc(OC)cc2)no1`, the activity change, negative = inhibition amounted to 14.3%.

For `Cc1noc(C)c1S(=O)(=O)N(C)C[C@H]1Oc2ccc(NC(=O)Nc3ccccc3)cc2CC(=O)N([C@H](C)CO)C[C@H]1C`, the activity change, negative = inhibition came to 14.5%.

For `CCNC(=O)C[C@@H]1CC[C@@H]2[C@H](COC[C@@H](O)CN2C(=O)c2ccccn2)O1`, the activity change, negative = inhibition worked out at 66.2%.
